Screening data deposited in PubChem BioAssay by National Center for Advancing Translational Sciences (NCATS).
FMDV inh: blocks foot and mouth disease virus; FMDV antiviral cell-based qHTS; 410,000 tested, 1.2% active; Potency, µM (doses to about 57.9 µM), inactives show at the top dose activity change, negative = inhibition, actives largely listed as inhibitors; calls by dose curve; tested in HEK293T cells; note: read-out not given here; potency is the fitted concentration of half-maximal effect; nearly all actives have a fitted effect of over 45% in size
Vaccinia mCherry: inhibitors of vaccinia virus infection (mCherry reporter signal); 310,000 tested, 0.63% active; Vaccinia virus mCherry reporter infection, fluorescence; Potency, µM (series often up to 36.5 µM), for the others: at the top dose activity change, negative = inhibition, actives largely listed as inhibitors; calls by dose curve; tested in A549 cells; note: potency is the fitted concentration of half-maximal effect; nearly all actives have a fitted effect of over 35% in size
Sm TGR block: inhibitors of Schistosoma mansoni thioredoxin glutathione reductase; 360,000 tested, 3% active; Potency, µM (doses to about 114 µM), inactives show at the top dose activity change, negative = inhibition, usual class: inhibitors; purified TGR, DTNB reduction, TNB absorbance 405 nm; Q962Y6; note: potency is the fitted concentration of half-maximal effect; nearly all actives have a fitted effect of over 60% in size
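TGR 20 nM + NADPH 100 uM (dispensed conc.), cpd preinc 15 min RT; start with NADPH (500 uM addition) then DTNB (15 mM addition). Kinetic TNB absorbance, 405 nm filter. Four-parameter Hill fit across titration.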
HCMV antiviral: blocks human cytomegalovirus replication. activity change, negative = inhibition, % at 57.5 µM. AID 1259415. 410,000 tested, 4.5% active. HFF cells, HCMV-luciferase reporter, 72 h; active compounds read low; in the data active = activity change below about -60%; inconclusive = no clear call, values can overlap the other calls; inactive = above about -39%
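Screen run at 2 compound doses on HFFs infected with reporter HCMV, MOI 1 PFU/cell. Luciferase activity from cell lysates at 72 h post infection gave inhibition relative to buffer-only and Salinomycin wells.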
HCV inhibitor: inhibitors of hepatitis C virus infection | Huh7.5.1 HCVcc-Cre infection, luciferase reporter, 44 h | Potency, µM (doses to about 41.8 µM), for the others: top-dose activity change, negative = inhibition, hits mostly inhibitors | 340,000 tested, 3.4% active; note: potency is the fitted concentration of half-maximal effect
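Compounds are dispensed onto cells plated 4 h earlier at 1,000 per well, with HCVcc-Cre virus (about 0.5 moi) added next. Following 44 h of culture, luminescent signal is measured for 15 sec after 15 min with substrate at room temperature.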
VACV Venus inh: vaccinia inhibition (Venus reporter). Potency, µM (highest dose often 36.5 µM), inactives show at the top dose activity change, negative = inhibition, most hits filed as inhibitors. 330,000 tested, 0.46% active. Vaccinia virus Venus reporter expression, fluorescence; calls by dose curve; tested in A549 cells; note: potency is the fitted concentration of half-maximal effect; nearly all actives have a fitted effect of over 30% in size
Numbers without * were called inactive; i = inactive; ? = inconclusive; nt = not tested or not shown; ! = not active in a repeat; [ ] = dose if it differs, or a comment. An excerpt weighted towards active compounds, which were near 9.3% of everything screened. Unless noted, calls come from the whole dose curve; as a rule, active = well fitted curve in the direction sought with a large enough effect; inconclusive = small, poorly fitted or top-dose-only effect, or another doubt; inactive = no such curve, though single readings can be large; an effect the other way counts as inactive or inconclusive. % is set by controls: 0 for no effect and ±100 for the full control effect.

SMILES	FMDV inh	Vaccinia mCherry	Sm TGR block	HCMV antiviral	HCV inhibitor	VACV Venus inh
Cc1ccc2nc(NC(=O)C3CCN(S(=O)(=O)c4cccc5nsnc45)CC3)sc2c1	?	-9%	-4%	-85*	?	0%
COC(=O)/C=C1\N/C(=N\c2nc(C)cc(C)n2)N(c2ccc(C)c(C)c2)C1=O	25µM*	?	-23%	44	-5%	?
CCCCn1c(SCC(=O)NCc2ccccc2)nc2ccc(N3CCOCC3)cc2c1=O	-11%	nt	-10%	-13	-6%	nt
COc1ccc(-c2noc(-c3ccc(NCC4CCCO4)c([N+](=O)[O-])c3)n2)cc1OC (configuration not stated)	-14%	-5%	-1%	7	nt	-4%
Cc1ccc(C(=O)Sc2cccccc2=O)cc1	0%	1µM*	?	-99*	-11%	1.8µM*
Cc1cccc(NC(=O)c2nc[nH]c2C(=O)Nc2ccccc2[N+](=O)[O-])c1	4%	?	4%	-37	9%	-18%
CC(C)C(=O)N1CCN(c2cc(N3CCN(C)CC3)c(F)cc2[N+](=O)[O-])CC1	-16%	-18%	2%	26	-21%	3%
O=[N+]([O-])c1cc(O)c2ncccc2c1	-22%	1µM*	-5%	-97*	0.56µM*	1µM*
COC(=O)c1scc(C)c1-n1ccc(C(=O)C(=O)N(C)C)c1	-9%	nt	-7%	16	19%	nt
c1ccc(-c2nc(NCc3cccnc3)c3ccccc3n2)cc1	0%	-23%	18%	-13	10µM*	?
CN(C)Cc1c(C(=O)N/N=C/c2cccnc2)nnn1-c1nonc1N	0%	-12%	-9%	0	22%	-3%
Cc1c(Cl)cccc1N1C(=O)CC(NNC(=O)c2cccs2)C1=O (configuration not stated)	12%	i	-8%	4	17%	-10%
COc1cccc(-c2nc(NCc3ccccc3)c3ccccc3n2)c1O	10%	nt	4%	-3	?	nt
CCOC(=O)N/N=C1\CC(C)CC(C)(C)C1 (configuration not stated)	-1%	i	-7%	-4	25%	-4%
COc1ccc(OC)c2sc(N(CCCN(C)C)C(=O)CCS(=O)(=O)c3ccccc3)nc12	35µM*	?	3.2µM*	16	?	?
O=C(CCN1C(=O)/C(=C/c2ccccc2)SC1=S)N1CCCCCC1	-26%	i	-4%	-97*	?	5%
COC(=O)C1OCOC2C(C(=O)OC)OCOC12 (configuration not stated)	-7%	i	nt	-10	8%	-6%
COC(=O)C1=C(c2cccc(OCc3ccccc3)c2)C[C@@H]2CC[C@H]1N2C(=O)NCc1ccc(OC)cc1	-13%	-24%	2%	18	22µM*	?
CC(=O)c1c(C)[nH]c(C(=O)OCc2ccccc2F)c1C	15%	-15%	0%	?	18µM*	-9%
O=C(Cn1nc(C(F)(F)F)c2c1CCC2)NC1CCCCC1	12%	nt	0%	7	7%	nt
CCC(=O)N1CCN(c2ccc(NC(=S)NC(=O)c3ccc(OC)c([N+](=O)[O-])c3)cc2)CC1	?	?	nt	-6	?	-15%
CCc1nc2sc3c(c2c(=O)n1NC(=O)CCl)CCCC3	?	nt	45µM*	-74*	?	nt
CN1CCN(C(=O)CCCN2C(=O)/C(=C/c3ccccc3)SC2=S)CC1	-13%	?	-7%	-94*	-10%	-1%
Cc1ccccc1NC(=O)CN1C(=O)NC2(CCCCCCC2)C1=O	-11%	-3%	-3%	-98*	24%	-23%
Cc1ccc(SC(C)C(=O)Nc2ncn[nH]2)cc1 (configuration not stated)	-16%	-27%	-3%	-4	-26%	4%
SMILES	FMDV inh	Vaccinia mCherry	Sm TGR block	HCMV antiviral	HCV inhibitor	VACV Venus inh
COc1ccc(Nc2nc(N3CCOCC3)nc(N3CCOCC3)n2)cc1	-22%	nt	10%	25	?	nt
CCOc1cccc(C(=O)N(Cc2ccco2)C2CCS(=O)(=O)C2)c1 (configuration not stated)	-6%	-1%	35µM*	5	14%	2%
COc1ccccc1C(=O)Nc1c(C(=O)N(CCN(C)C)Cc2ccco2)oc2ccccc12	?	-22%	-4%	-82*!	?	-15%
COc1nc(N/N=C/c2ccc(-c3ccccc3[N+](=O)[O-])o2)nc(N2CCOCC2)n1	-11%	i	-29%	55	11µM*	-7%
Cc1cc(NCCCn2ccnc2)n2ncc(-c3ccc(Cl)cc3)c2n1	3%	13µM*	11%	14	7.1µM*	?
CCN(CC)CCNc1ncnc2c1[nH]c1ccc(OC)cc12	nt	nt	4%	nt	nt	nt
CCOc1ccc(-c2ccc(NS(=O)(=O)c3ccc(C)cc3)cc2)nn1	29%	-9%	3%	-10	nt	-5%
O=C(Cc1sc(-c2ccccc2Cl)nc1-c1ccccc1)Nc1ccccc1	?	nt	0%	-90*	-5%	1%
CCN1C(=O)[C@H]2[C@H]3CN=C(SCc4ccc(Cl)cc4)N3[C@@](Cc3ccccc3)(C(=O)OC)[C@H]2C1=O	?	-18%	nt	7	?	-27%
O=C(CCNC(=O)c1ccc(Br)cc1)NC1CCCCCC1	-16%	-8%	1%	17	-4%	-15%
C=C1C(=O)OC2CC(C)C3C=CC(=O)C3(C)C(O)C12 (configuration not stated)	8.9µM*	?	nt	nt	2.5µM*	6.3µM*
Cc1ccc(NC(=S)N2CCCC(c3nc4ccc(C)cc4[nH]3)C2)c(C)c1 (configuration not stated)	nt	?	2%	-15	10µM*	?
Cc1ccc(CNC(=O)C2CCN(Cc3nc(-c4ccccc4C)oc3C)CC2)cc1	?	-21%	5%	15	nt	-7%
O=C(CCc1nnc(-c2ccc3c(c2)OCO3)o1)NCCc1ccccc1F	2%	i[7.34 µM]	-1%	0	0%	-5%[7.34 µM]
O=C(COC(=O)Cc1c(F)cccc1Cl)NCCC1=CCCCC1	2%	i	-1%	-24	12%	-2%
CSc1cccc(NC(C)C(=O)NCc2ccccc2)c1 (configuration not stated)	-3%	-17%	3%	-65*	-3%	-7%
C[C@@]12C(=O)Nc3ccc(F)cc3C(=O)N1[C@H]1c3cc(Br)ccc3OC[C@@H]1[C@@H]2c1ccccc1	-27%	-22%	nt	-70*	?	?
Cc1ccc(-n2ncc(C(=O)N3CCc4ccccc4C3)c2NC(=O)c2ccco2)cc1C	24%	nt	32µM*	-39	-14%	nt
CC(=O)Nc1ccc(S(=O)(=O)NCCSCc2ccccc2Cl)cc1	-27%	-15%	6%	-84*	?	?
COc1ccc(-c2csc(Nc3cccnc3)n2)cc1OC	-2%	nt	-8%	63	?	nt
